Measured values published in ChEMBL document CHEMBL1961873, “Compounds: GSK PKIS; Assays: Nanosyn kinase panel” (2012).

Key:
[1] = molecular target: Sphingosine kinase 1 (Homo sapiens) (UniProt Q9NYA1); conditions: at 1 µM;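 further: mean SPHK1 inhibition value reported from the GSK PKIS kinase panel screen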
[2] = molecular target: T1, Sphingosine kinase 2 (Homo sapiens) (UniProt Q9NRA0); conditions: at 0.1 µM
T1 sequence (whole entry): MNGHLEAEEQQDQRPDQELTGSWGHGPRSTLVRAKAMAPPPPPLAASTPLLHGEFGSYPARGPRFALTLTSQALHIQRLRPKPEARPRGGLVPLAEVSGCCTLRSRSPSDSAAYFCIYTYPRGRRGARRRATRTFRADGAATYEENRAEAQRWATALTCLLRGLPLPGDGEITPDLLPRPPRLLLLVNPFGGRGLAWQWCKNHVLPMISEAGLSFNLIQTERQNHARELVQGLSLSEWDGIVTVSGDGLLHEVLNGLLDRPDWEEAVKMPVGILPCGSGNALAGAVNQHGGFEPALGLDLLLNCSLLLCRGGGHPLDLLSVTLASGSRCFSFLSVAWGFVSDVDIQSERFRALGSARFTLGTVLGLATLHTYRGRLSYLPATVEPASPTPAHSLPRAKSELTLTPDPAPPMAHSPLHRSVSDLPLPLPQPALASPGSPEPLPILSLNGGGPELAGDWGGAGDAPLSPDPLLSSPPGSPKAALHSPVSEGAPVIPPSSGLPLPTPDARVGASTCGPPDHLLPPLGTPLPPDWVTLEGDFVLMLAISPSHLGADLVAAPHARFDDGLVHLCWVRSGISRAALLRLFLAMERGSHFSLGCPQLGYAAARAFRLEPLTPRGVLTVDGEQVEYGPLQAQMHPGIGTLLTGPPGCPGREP

[3] = molecular target: T1, Sphingosine kinase 2 (Homo sapiens); conditions: at 1 µM
[4] = molecular target: Casein kinase II subunit alpha (Homo sapiens) (UniProt P68400); conditions: at 0.1 µM
[5] = molecular target: Casein kinase II subunit alpha (Homo sapiens) (UniProt P68400); conditions: at 1 µM
[6] = molecular target: T2, Inhibitor of nuclear factor kappa-B kinase subunit alpha (Homo sapiens) (UniProt O15111); conditions: at 0.1 µM
T2 sequence (whole entry): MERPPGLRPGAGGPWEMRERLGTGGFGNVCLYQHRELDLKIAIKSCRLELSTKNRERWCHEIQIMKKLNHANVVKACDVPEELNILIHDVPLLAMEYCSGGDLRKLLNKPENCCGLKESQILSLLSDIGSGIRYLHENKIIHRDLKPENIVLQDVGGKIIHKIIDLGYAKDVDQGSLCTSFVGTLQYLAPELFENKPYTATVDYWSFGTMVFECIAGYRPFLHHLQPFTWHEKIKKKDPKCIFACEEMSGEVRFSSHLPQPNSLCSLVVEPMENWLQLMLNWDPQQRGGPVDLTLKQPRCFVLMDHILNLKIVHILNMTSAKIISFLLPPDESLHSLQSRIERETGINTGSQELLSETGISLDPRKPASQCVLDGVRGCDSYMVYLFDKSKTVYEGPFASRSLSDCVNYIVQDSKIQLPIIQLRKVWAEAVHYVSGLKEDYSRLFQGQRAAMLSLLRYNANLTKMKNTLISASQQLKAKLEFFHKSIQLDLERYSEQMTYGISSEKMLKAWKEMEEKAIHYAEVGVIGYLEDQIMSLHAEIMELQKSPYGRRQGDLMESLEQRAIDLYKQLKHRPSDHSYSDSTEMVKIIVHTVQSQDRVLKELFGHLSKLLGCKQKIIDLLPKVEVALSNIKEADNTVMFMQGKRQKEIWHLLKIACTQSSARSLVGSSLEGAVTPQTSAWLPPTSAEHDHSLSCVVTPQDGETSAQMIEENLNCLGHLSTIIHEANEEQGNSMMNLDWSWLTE

[7] = molecular target: T2, Inhibitor of nuclear factor kappa-B kinase subunit alpha (Homo sapiens); conditions: at 1 µM
[8] = molecular target: T3, Inhibitor of nuclear factor kappa-B kinase subunit beta (Homo sapiens) (UniProt O14920); conditions: at 0.1 µM
T3 sequence (whole entry): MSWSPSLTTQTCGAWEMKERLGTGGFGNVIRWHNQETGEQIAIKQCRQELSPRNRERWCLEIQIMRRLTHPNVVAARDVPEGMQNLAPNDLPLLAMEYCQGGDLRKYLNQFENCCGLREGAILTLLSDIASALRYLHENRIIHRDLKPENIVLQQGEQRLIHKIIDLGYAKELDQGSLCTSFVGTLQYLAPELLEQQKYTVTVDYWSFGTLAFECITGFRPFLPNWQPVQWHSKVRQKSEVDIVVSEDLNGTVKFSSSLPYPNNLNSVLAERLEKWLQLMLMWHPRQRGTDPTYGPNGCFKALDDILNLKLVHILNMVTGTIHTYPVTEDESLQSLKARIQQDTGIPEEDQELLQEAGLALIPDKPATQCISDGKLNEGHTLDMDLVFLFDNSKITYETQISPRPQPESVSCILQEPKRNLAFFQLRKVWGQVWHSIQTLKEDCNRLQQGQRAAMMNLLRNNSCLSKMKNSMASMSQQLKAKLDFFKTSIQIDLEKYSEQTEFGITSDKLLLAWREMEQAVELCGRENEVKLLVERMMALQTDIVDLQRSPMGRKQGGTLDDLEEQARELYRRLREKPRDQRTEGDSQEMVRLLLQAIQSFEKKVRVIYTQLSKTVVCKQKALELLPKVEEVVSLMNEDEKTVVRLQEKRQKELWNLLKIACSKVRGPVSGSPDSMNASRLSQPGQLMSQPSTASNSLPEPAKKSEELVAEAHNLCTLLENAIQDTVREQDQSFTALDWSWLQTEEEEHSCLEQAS

[9] = molecular target: T3, Inhibitor of nuclear factor kappa-B kinase subunit beta (Homo sapiens); conditions: at 1 µM
[10] = molecular target: T4, Inhibitor of nuclear factor kappa-B kinase subunit epsilon (Homo sapiens) (UniProt Q14164); conditions: at 0.1 µM
T4 sequence (whole entry): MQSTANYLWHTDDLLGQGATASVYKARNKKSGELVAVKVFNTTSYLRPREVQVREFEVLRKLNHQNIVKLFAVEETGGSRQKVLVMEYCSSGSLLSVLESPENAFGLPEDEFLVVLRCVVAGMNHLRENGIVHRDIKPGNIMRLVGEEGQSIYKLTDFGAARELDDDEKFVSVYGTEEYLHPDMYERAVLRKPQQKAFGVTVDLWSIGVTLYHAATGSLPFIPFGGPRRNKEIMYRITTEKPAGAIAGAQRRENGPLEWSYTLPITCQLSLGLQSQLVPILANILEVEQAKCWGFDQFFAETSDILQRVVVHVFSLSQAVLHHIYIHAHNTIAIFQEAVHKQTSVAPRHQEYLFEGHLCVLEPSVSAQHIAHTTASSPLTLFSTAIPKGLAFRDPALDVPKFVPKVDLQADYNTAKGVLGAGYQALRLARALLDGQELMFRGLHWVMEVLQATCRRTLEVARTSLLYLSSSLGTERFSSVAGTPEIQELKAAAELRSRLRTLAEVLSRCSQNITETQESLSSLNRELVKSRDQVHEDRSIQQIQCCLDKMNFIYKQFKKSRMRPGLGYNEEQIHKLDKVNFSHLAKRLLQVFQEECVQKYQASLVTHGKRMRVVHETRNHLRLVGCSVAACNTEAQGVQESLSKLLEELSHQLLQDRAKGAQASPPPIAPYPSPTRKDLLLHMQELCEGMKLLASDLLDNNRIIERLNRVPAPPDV

[11] = molecular target: T4, Inhibitor of nuclear factor kappa-B kinase subunit epsilon (Homo sapiens); conditions: at 1 µM
[12] = molecular target: T5, Serine/threonine-protein kinase Nek1 (Homo sapiens) (UniProt Q96PY6); conditions: at 0.1 µM
T5 sequence (whole entry): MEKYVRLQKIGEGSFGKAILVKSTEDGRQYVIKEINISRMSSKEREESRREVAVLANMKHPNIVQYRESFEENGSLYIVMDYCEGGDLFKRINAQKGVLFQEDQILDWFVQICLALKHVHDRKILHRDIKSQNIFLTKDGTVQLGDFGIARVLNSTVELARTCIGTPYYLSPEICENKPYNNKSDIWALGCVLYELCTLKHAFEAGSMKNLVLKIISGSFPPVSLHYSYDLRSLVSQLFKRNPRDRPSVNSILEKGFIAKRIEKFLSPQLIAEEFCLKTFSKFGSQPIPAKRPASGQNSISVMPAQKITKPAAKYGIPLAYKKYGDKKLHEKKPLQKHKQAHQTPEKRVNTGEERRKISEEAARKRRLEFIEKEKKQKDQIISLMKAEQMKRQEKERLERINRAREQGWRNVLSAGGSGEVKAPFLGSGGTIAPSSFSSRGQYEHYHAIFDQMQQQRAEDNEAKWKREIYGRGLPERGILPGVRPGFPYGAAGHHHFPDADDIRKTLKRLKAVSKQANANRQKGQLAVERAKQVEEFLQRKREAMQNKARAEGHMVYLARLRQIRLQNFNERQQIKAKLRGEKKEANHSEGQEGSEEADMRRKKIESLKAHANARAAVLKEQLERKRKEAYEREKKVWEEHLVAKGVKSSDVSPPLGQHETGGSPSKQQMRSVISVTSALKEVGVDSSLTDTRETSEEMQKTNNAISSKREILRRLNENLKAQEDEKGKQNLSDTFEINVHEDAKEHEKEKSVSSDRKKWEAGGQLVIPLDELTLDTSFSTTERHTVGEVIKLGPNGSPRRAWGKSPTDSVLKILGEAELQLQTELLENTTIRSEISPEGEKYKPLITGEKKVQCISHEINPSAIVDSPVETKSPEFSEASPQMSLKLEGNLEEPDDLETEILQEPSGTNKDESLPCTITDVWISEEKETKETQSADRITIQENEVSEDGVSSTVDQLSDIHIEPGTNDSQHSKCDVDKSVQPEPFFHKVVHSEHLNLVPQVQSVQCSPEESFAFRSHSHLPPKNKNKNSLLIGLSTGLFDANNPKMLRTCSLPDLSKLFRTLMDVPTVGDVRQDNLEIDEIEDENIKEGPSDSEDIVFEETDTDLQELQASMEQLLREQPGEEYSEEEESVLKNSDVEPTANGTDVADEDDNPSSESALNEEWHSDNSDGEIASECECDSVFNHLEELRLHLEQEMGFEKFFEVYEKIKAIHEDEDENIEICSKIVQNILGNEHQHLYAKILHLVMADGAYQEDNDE

[13] = molecular target: T5, Serine/threonine-protein kinase Nek1 (Homo sapiens); conditions: at 1 µM
[14] = molecular target: T6, Serine/threonine-protein kinase Nek2 (Homo sapiens) (UniProt P51955); conditions: at 0.1 µM
T6 sequence (whole entry): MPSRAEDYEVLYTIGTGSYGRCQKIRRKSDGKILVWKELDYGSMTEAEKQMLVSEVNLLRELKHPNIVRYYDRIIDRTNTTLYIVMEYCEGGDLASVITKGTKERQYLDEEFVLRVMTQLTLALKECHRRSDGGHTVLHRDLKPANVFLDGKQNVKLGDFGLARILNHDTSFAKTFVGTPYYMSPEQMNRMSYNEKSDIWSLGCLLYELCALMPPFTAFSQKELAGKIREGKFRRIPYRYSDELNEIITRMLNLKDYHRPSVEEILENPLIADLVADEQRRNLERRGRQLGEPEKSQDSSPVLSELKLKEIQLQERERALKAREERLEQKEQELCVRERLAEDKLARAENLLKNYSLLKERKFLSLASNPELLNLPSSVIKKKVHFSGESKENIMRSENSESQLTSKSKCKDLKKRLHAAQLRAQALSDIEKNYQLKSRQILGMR

[15] = molecular target: T6, Serine/threonine-protein kinase Nek2 (Homo sapiens); conditions: at 1 µM
[16] = molecular target: Serine/threonine-protein kinase Nek6 (Homo sapiens) (UniProt Q9HC98); conditions: at 0.1 µM
[17] = molecular target: Serine/threonine-protein kinase Nek6 (Homo sapiens) (UniProt Q9HC98); conditions: at 1 µM
[18] = molecular target: Serine/threonine-protein kinase Nek7 (Homo sapiens) (UniProt Q8TDX7); conditions: at 0.1 µM
[19] = molecular target: Serine/threonine-protein kinase Nek7 (Homo sapiens) (UniProt Q8TDX7); conditions: at 1 µM
[20] = molecular target: T7, Serine/threonine-protein kinase Nek9 (Homo sapiens) (UniProt Q8TD19); conditions: at 0.1 µM;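 further: reported value is the mean percent inhibition of NEK9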
T7 sequence (whole entry): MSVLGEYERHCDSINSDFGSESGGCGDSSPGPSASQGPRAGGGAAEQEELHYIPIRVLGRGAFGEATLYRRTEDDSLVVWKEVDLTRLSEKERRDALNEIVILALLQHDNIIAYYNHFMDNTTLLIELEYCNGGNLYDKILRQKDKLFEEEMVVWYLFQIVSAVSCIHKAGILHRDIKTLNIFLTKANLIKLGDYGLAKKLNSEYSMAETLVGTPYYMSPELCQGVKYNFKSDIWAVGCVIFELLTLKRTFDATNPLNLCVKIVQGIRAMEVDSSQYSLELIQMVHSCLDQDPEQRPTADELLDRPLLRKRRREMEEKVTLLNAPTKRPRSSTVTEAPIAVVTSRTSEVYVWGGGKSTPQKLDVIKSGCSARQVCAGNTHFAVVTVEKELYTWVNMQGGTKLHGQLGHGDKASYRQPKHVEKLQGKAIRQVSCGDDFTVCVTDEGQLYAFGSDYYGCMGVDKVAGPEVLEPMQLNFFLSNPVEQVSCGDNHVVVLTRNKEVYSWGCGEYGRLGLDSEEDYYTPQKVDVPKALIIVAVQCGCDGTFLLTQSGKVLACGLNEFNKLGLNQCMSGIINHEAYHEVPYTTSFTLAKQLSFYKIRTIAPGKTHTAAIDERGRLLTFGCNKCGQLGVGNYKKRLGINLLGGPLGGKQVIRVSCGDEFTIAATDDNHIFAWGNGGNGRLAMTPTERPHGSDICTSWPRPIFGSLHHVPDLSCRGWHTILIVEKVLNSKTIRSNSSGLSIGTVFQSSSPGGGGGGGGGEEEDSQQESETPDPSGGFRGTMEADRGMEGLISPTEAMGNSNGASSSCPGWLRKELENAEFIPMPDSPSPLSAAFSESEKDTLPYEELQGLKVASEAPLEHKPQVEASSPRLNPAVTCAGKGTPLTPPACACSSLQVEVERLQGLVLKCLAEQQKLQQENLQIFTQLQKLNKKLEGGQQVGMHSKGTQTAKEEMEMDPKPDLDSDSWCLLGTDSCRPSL

Serine/threonine-protein kinase Nek6 (Homo sapiens), sequence (Q9HC98 whole entry): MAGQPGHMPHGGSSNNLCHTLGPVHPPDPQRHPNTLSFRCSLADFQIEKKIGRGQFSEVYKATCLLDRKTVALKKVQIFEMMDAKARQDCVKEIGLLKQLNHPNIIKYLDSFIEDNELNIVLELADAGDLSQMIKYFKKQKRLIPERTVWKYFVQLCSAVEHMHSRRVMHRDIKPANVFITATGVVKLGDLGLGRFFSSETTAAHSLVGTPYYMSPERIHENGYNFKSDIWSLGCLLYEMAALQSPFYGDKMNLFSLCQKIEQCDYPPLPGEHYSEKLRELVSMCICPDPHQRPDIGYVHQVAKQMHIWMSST
Serine/threonine-protein kinase Nek7 (Homo sapiens), sequence (Q8TDX7 whole entry, looked up): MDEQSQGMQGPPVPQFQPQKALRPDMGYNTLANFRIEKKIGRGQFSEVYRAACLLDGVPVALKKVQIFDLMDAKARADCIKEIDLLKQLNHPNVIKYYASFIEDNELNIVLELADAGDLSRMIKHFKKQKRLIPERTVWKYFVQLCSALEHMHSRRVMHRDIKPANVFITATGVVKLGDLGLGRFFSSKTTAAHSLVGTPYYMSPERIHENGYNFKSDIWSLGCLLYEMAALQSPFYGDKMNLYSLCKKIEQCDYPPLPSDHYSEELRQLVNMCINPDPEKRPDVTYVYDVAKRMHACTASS
Casein kinase II subunit alpha (Homo sapiens), sequence (P68400 whole entry, looked up): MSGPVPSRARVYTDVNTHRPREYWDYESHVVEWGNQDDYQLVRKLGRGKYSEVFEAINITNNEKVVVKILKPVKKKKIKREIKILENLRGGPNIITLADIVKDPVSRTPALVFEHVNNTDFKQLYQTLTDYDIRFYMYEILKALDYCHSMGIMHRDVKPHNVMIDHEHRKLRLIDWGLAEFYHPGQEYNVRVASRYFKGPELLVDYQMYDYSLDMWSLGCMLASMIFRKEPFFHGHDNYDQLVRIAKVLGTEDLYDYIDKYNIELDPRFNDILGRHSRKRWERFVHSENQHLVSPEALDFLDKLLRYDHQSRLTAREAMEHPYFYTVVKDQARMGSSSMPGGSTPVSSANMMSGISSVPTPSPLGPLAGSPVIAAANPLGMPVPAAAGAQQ
Sphingosine kinase 1 (Homo sapiens), sequence (Q9NYA1 whole entry): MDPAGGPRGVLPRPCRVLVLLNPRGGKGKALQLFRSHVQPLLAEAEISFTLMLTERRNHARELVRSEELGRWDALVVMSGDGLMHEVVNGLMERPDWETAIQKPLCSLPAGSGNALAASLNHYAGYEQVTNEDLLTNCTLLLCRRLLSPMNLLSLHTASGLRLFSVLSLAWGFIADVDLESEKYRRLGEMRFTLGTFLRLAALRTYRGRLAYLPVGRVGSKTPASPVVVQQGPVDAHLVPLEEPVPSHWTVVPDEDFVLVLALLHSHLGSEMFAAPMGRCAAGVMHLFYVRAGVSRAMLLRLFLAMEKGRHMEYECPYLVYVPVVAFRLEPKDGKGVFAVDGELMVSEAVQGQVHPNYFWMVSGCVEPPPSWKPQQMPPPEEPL

Question: With `CS(=O)(=O)CCNCc1ccc(-c2ccc3ncnc(Nc4ccc(OCc5cccc(C(F)(F)F)c5)cc4)c3c2)o1` as the molecule, how does the inhibition [1] read?
Answer: 0.32%

Question: And the inhibition [2]?
Answer: 0.1%

Question: What about the inhibition [3] of the same molecule?
Answer: 0.04%

Question: And the inhibition [4]?
Answer: 5.1%

Question: What about the inhibition [5] of the same molecule?
Answer: 4.66%

Question: And the inhibition [6]?
Answer: 3.34%

Question: And the inhibition [7]?
Answer: 4.53%

Question: And the inhibition [8]?
Answer: 4.47%

Question: And the inhibition [9]?
Answer: 8.68%

Question: What about the inhibition [10] of the same molecule?
Answer: 4.74%

Question: And the inhibition [11]?
Answer: 4.77%

Question: What about the inhibition [12] of the same molecule?
Answer: 3.08%

Question: And the inhibition [13]?
Answer: 8.21%

Question: And the inhibition [14]?
Answer: 7.25%

Question: And the inhibition [15]?
Answer: 6.57%

Question: And the inhibition [16]?
Answer: 0.78%

Question: And the inhibition [17]?
Answer: 4.95%

Question: What about the inhibition [18] of the same molecule?
Answer: 2.96%

Question: What about the inhibition [19] of the same molecule?
Answer: 7.52%

Question: What about the inhibition [20] of the same molecule?
Answer: 4.02%
